HPGD block: qHTS Assay for Inhibitors of HPGD (15-Hydroxyprostaglandin Dehydrogenase) | 15-hydroxyprostaglandin dehydrogenase [NAD(+)] (Homo sapiens), P15428 | purified HPGD, NADH fluorescence kinetic, PGE2 substrate | Potency, µM, inactives show at the highest dose activity change, negative = inhibition, hits mostly inhibitors | hit rate 4.3% among 150,000 | AID 894, 2007; further: on the % scale 0 is the no-effect control and ±100 the full control effect
Target sequence (P15428 whole entry, looked up): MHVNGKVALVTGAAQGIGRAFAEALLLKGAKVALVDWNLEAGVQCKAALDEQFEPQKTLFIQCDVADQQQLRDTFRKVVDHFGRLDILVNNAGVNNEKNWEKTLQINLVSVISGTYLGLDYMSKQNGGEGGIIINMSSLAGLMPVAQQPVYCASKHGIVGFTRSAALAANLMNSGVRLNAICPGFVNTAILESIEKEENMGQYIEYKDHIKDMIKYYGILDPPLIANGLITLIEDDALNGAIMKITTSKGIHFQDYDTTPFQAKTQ
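NADH formation kinetics: reaction with 30 uM PGE2 and 1 mM NAD+ (final), 20 nM enzyme, Tris-HCl pH 8 with Tween 20, after 15 min compound preincubation at room temperature. Fluorescence change, last versus first of five reads.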
KDM4E inh: qHTS Assay for Inhibitors of Human Jumonji Domain Containing 2E (JMJD2E); Lysine-specific demethylase 4E (Homo sapiens), B2RXH2; JMJD2E catalytic domain, FDH-coupled NADH fluorescence (FDH is formaldehyde dehydrogenase); Potency, µM (highest dose often 57.1 µM), for inactives: at the top dose activity change, negative = inhibition, hits mostly inhibitors; hit rate 1.6% among 230,000; AID 2147, 2009;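 further: 0% = wells with enzyme and -100% = buffer wells without enzyme; nearly all actives have a fitted effect of over 50% in size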
Target sequence (B2RXH2 1-337 limits assumed): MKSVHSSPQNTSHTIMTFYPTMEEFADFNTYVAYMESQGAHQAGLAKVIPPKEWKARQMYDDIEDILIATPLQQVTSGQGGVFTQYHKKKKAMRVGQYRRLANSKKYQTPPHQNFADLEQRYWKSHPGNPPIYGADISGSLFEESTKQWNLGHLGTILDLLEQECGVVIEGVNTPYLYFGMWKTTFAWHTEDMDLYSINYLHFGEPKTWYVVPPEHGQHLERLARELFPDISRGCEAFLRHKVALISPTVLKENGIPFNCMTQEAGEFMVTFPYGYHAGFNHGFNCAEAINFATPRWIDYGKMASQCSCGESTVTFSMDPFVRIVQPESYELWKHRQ
Lamin A splicing: qHTS Assay for Modulators of Lamin A Splicing; HeLa LMNA splicing GFP/RFP minigene ratio, 48 h; Potency, µM (titrated, usually from 46.1 µM), without a hit: top-dose ratio change, negative = inhibition, most hits filed as inhibitors; hit rate 0.01% among 200,000; AID 1487, 2009; active means well fitted inhibition curve with a large enough effect in the signal ratio, with a control signal flat, not every such curve was filed as active; inconclusive means small, poorly fitted or top-dose-only effect, or effect the other way, or a change in a side signal; the % refers to the signal ratio; further: on the % scale 0 is the no-effect control and ±100 the full control effect
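Read-out is the ratio of GFP to DsRed2 object intensity, acquired by 488 nm laser-scanning cytometry on HeLa lamin A-EGFP minigene reporter cells. Compound incubation 48 hrs at 37 °C in Opti-MEM with 2% FBS; DMSO 0.5% final.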
HTT cytoprotect: qHTS Multiplex Assay to Identify Dual Action Probes in a Cell Model of Huntington: Cytoprotection (ATP). Potency, µM (series often up to 56.4 µM), without a hit: cytoprotection (ATP increase), usual class: activators. AID 1471, 2008. hit rate 0.14% among 230,000. PC12 HTT-Q103 induced, cytoprotection, ATP luminescence, 40 h; active means well fitted curve in the direction sought with a large enough effect; inconclusive means small, poorly fitted or top-dose-only effect, or another doubt; inactive means no such curve, though single readings can be large; an effect the other way counts as inactive or inconclusive; further: % of control where 0% means no effect; nearly all actives have a fitted effect of over 45% in size
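Compounds added alongside 100 nM tebufenozide, which induces toxic Q103 huntingtin exon 1-GFP in stable PC12 cells; surviving cells quantified by luminescent ATP measurement. Medium: phenol red-free DMEM, 5% equine and 5% calf serum.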
ALDH1A1 inh: qHTS Assay for Inhibitors of Aldehyde Dehydrogenase 1 (ALDH1A1); Aldehyde dehydrogenase 1A1 (Homo sapiens), P00352; Purified ALDH1A1, NADH fluorescence, propionaldehyde substrate; Potency, µM (doses to about 75.3 µM), for the others: at the highest dose activity, negative = inhibition, actives largely listed as inhibitors; hit rate 7.3% among 220,000; AID 1030, 2008;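 further: plate controls were no enzyme wells and a reference inhibitor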
HttQ103 aggreg: qHTS Multiplex Assay to Identify Dual Action Probes in a Cell Model of Huntington: Aggregate Formation (GFP); hit rate 1.1% among 220,000; Potency, µM (series often up to 46.1 µM), inactives show top-dose activity change, negative = inhibition, usual class: inhibitors; PC12 HttQ103-GFP aggregates, Acumen cytometry, 40 h; active means well fitted curve in the direction sought with a large enough effect; inconclusive means small, poorly fitted or top-dose-only effect, or another doubt; inactive means no such curve, though single readings can be large; an effect the other way counts as inactive or inconclusive; further: on the % scale 0 is the no-effect control and ±100 the full control effect; nearly all actives have a fitted effect of over 60% in size
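Aggregate formation scored by laser-scanning cytometer (488 excitation, 500–530 emission) in lysed PC12 cells expressing Q103-GFP after 100 nM tebufenozide induction; library tested in dose series, with ATPLite reagent added in the multiplex.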
Numbers without * were called inactive; i = inactive; u = inconclusive; x = no result shown; ! = a repeat was not active; [ ] = remark or other dose. A selection: hits, their analogues and other compounds. The true share with any hit is near 9.2%. Unless noted, the call rests on the fitted dose curve; in most records, active means well fitted inhibition curve with a large enough effect (not every such curve was filed as active); inconclusive means small, poorly fitted or top-dose-only effect, or another doubt; inactive means no such curve, though single readings can be large or run the other way. Potency means the concentration at half of the fitted maximal effect.

SMILES	HPGD block	KDM4E inh	Lamin A splicing	HTT cytoprotect	ALDH1A1 inh	HttQ103 aggreg
Cc1ccc(Cn2cc(/C=N/Nc3ccc([N+](=O)[O-])cn3)c3ccccc32)cc1	-15.6%	5.2%	-3.5%	-16.4%[10 µM]	10µM*	-26.8%
COCCNc1ncnc2ccc(-c3c(C)noc3C)cc12	x	x	2.82µM*	-97.6%	u	x
O=C(CCCSc1nc2ccccc2s1)Nc1nccs1	25.1µM*	-5.7%	-0.9%	13.0%[10 µM]	15.8µM*	-7.6%
S=C(NCC1CCCO1)Nc1ccccc1Cl (stereo not drawn)	12.6µM*	10.2%	19.3%	x	0.3%	-2.9%
COc1ccc(NC(=O)C2C3C=CC(C3)C2C(=O)O)cc1 (stereo not drawn)	x	-2.1%	x	18.7%[10 µM]	x	2.6%[9.22 µM]
O=C(CNC(=O)c1ccccc1F)N/N=C/c1cc(Br)ccc1OC(=O)/C=C/c1ccco1	-28.5%	u	u	x	u	10µM*
O=c1[nH][nH]c(=S)c(=O)[nH]1	3.98µM*	x	x	-9.4%[10 µM]	u	x
Cc1ncc(CO)c(/C=N/NC(=O)c2cc(Br)ccc2O)c1O	x	u	x	-131.5%	3.7%	u
CCOC(=O)/C(C#N)=C1/C=CN(C)C=N1	25.1µM*	2.9%	4.8%	-15.2%	14.1µM*	12.4%
CCOC(=O)/C(C#N)=C/c1ccc(OC(=O)c2ccco2)c(OCC)c1	x	-2.9%	-16.4%	18.0%[10 µM]	u	8.91µM*
CN(C)S(=O)(=O)N(CC(=O)Nc1ccc(F)c(F)c1)c1ccccc1	-0.4%	-1.6%	-9.0%	15.5%	5.9%	u
Cc1ccc(NC(=O)c2cc(S(=O)(=O)N(C)C3CCCCC3)ccc2F)cc1C	x	x	0.1%[46 µM]	x	x	x
COc1ccc(NC(=O)[C@@H]2[C@@H]3C(=O)N(C4CCCCC4)C(=O)[C@@H]3C3c4ccccc4C=CN32)cc1 (stereo partly drawn)	-27.8%	11.4%	3.2%	-13.3%	0.501µM*	-16.2%
O=C(Nc1ccccc1-c1ccccc1)c1cccc([N+](=O)[O-])c1	-5.0%	-8.3%	25.8%	11.4%	7.94µM*	12.4%
Nc1ccc(-c2cc(N)n(-c3ccccc3)n2)cc1	-20.8%	-2.6%	4.3%	-22.3%[10 µM]	11.2µM*	16.5%[9.22 µM]
O=C(CSc1nnc(-c2ccc(O)cc2)o1)c1ccc(Br)cc1	x	x	2.7%[46 µM]	x	x	x
CCOC(=O)c1cnc(SC2CC(=O)N(c3ccc(OC)c(OC)c3)C2=O)nc1N (stereo not drawn)	-12.9%	-1.6%	-1.0%	6.3%[10 µM]	u	-0.1%
CC(C)(C)NS(=O)(=O)c1ccc(N2C(=O)c3ccccc3C2=O)cc1	-6.4%	6.8%	27.1%	0.8%	2.1%	-20.4%
CCn1nc(C)c(CCN(C)C(=O)Nc2cc(Cl)c(OC)cc2OC)c1C	x	x	-2.7%[46 µM]	x	x	x
Cc1ccccc1NNC(N)=S	x	-2.0%	-3.2%[46 µM]	16.8%[10 µM]	22.4µM*	18.5%
O=C(OC1CCOC1=O)c1cccc(S(=O)(=O)N2CCc3ccccc3C2)c1 (stereo not drawn)	x	-5.0%	3.5%[46 µM]	-29.2%	12.6µM*	-11.2%
Cn1nnnc1SCC(=O)c1ccco1	-9.2%	-2.3%	3.6%	7.6%	39.8µM*	13.9%
CCN1C(=O)/C(=C/c2cc(C)n(C)c2C)SC1=Nc1ccc(OC)cc1	-14.2%	-21.4%	2.5%	-21.1%	1.26µM*	-2.8%
CCOC(=O)c1cnc2sc3c(n2c1=O)CCCC3	u	u	u	-12.2%[10 µM]	u	8.91µM*
CCOCCCNC(=O)c1cn(CC(C)C)c(=O)c2cc(OC)c(OC)cc12	-17.0%	-24.6%	-14.2%	8.9%[10 µM]	20µM*	9.9%
SMILES	HPGD block	KDM4E inh	Lamin A splicing	HTT cytoprotect	ALDH1A1 inh	HttQ103 aggreg
O=c1oc(Nc2ccccc2Cl)nc2ccccc12	x	i	x	-110.6%	u	-7.6%[9.22 µM]
CC1(C)Cc2nc3oc4c(=O)n(CC(=O)Nc5ccccc5)cnc4c3cc2CO1	-9.1%	-12.2%	-21.0%	5.1%[10 µM]	u	6.3%
Oc1ccc([C@@H]2CNCCc3c2cc(O)c(O)c3Cl)cc1	-0.5%	11.2µM*	x	-5.4%	-11.9%	x
Cc1ccc(OCC(=O)Nc2cccc(C)n2)c(C)c1	-8.4%	-3.1%	1.1%	-3.0%	1.8%	20.3%
Brc1ccc(-c2nnc(-c3ccccc3)c(N3CCSCC3)n2)cc1	-16.7%	-8.3%	-3.1%	-23.7%	-6.2%	-27.3%
O=[N+]([O-])c1ccc(NCCCNS(=O)(=O)c2ccc(Cl)cc2)c(Cl)c1	-13.6%	-7.0%	16.4%	-81.8%	0.6%	u
COc1ccc(C(=O)OCC(=O)Nc2ccccc2)cc1[N+](=O)[O-]	x	3.9%	-10.4%[46 µM]	-5.6%	u	8.2%
Cc1sc(NC(=O)c2ccco2)nc1-c1ccc2c(c1)CC(C)N2C(=O)C1CC1 (stereo not drawn)	u	u	u	-105.2%	u	15.8µM*
CN1CCc2cccc3c2[C@@H]1Cc1ccc(O)c(O)c1-3	8.91µM*!	31.6µM*	u	27.4%[1.9 µM]	25.1µM*	u
Cc1cc(Br)cc2cn[nH]c12	x	2.8%	4.6%[9.22 µM]	-40.6%	-10.8%	-29.3%
Cc1[nH]nc2c1C(c1ccc(F)cc1)C(C#N)=C(N)O2 (stereo not drawn)	-1.3%	-6.7%	3.7%	-1.8%	u	15.3%
CCCCNC(=O)NS(=O)(=O)c1ccc(N)cc1	-12.3%	x	x	u	-0.4%	-7.7%
Cc1cccc(OCC(=O)NCC(=O)N/N=C/c2ccc(O)cc2O)c1	x	3.16µM*	x	21.5%[10 µM]	x	8.0%[9.22 µM]
CCOC(=O)C1CCN(C2CC(=O)N(c3ccc(OCC)cc3)C2=O)CC1 (stereo not drawn)	4.3%	0.4%	u	-8.2%[10 µM]	28.2µM*	-2.0%
Cc1cc(C(=O)N/N=C/c2cc(Cl)cc([N+](=O)[O-])c2O)c2ccccc2n1	-22.5%	5.62µM*	u	-0.1%[10 µM]	6.4%	15.8µM*
O=c1c(=O)n(-c2cccc(Cl)c2)ccn1Cc1cccc(F)c1	x	x	-1.3%[46 µM]	x	x	x
COc1ccc(NC(=O)CNc2cc(S(=O)(=O)N3CCOCC3)ccc2NCC2CCCO2)cc1 (stereo not drawn)	x	-22.3%	4.6%[46 µM]	-30.0%	7.08µM*	16.2%
CCCOc1ccc(C2NC(=S)NC(c3ccccc3)=C2C(=O)Nc2ccc(C)cc2)cc1OC (stereo not drawn)	-10.4%	0.4%	-4.2%	2.8%[10 µM]	0.355µM*	23.7%
O=C(ONC1=NCCCCC1)c1c(F)cccc1F	1.4%	-4.2%	u	0.794µM*	-6.5%	-6.0%
Cc1c(C)c2c(c(C)c1O)CCC(C)(CCCC(C)CCCC(C)CCCC(C)C)O2 (stereo not drawn)	-1.3%	-0.9%	x	4.3%	-0.2%	4.5%

Screening results deposited in PubChem BioAssay by National Center for Advancing Translational Sciences (NCATS).
